# From PubChem BioAssay AID588675 (Johns Hopkins Ion Channel Center, 2011)
# Among all 310,000 compounds or so, about 1,900 (0.61%) were called active.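 The calls were made as follows: active = plate-corrected calcium response at least 3 library SD above typical, normal starting fluorescence, not activating the receptor alone; inactive = the rest.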 What follows is part of a selection rich in actives, with near analogues and random picks from the rest.
# Biological target: Mas-related G-protein coupled receptor member X1 (Homo sapiens) (UniProt Q96LB2)
# Assay: allosteric enhancers of human MrgX1 signaling – HEK293 cells, Fluo-4 calcium flux, primary screen (AID 588675);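 also: compound read alongside a low EC10 to EC30 dose of BAM8-22 agonist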;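 as to B-score: peak minus trough fluorescence over baseline measured at the second addition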
# Settings: MrgX1-HEK293, Fluo-4 calcium flux, FDSS, at 10 µM; active compounds read high
# Mas-related G-protein coupled receptor member X1 (Homo sapiens), sequence (Q96LB2 whole entry, looked up): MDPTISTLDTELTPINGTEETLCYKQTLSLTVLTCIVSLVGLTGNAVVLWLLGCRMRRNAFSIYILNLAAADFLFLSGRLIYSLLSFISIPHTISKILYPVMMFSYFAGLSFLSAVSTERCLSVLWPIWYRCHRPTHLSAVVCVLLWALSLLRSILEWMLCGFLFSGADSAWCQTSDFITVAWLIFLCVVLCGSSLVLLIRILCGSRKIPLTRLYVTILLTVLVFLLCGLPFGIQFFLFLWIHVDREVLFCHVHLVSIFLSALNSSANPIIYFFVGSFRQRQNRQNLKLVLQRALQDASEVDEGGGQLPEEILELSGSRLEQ
row,Compound,B-score
1,Cc1ccccc1NC(=O)c1nn(-c2ccc(F)c(F)c2)ccc1=O,inactive
2,CCOC(=O)c1ccccc1NC(=S)N1CCC(C(N)=O)CC1,inactive
3,Cc1cccc(C)c1NC(=O)N1CC=C(n2c(=O)[nH]c3ccccc32)CC1,inactive
4,Cc1ccc(S(=O)(=O)N(C)c2ccc(OCC(=O)OCC(=O)N(CC#N)c3ccccc3)cc2)cc1,inactive
5,C/C(=N\NC(=O)CC(C)C)c1c(C(F)(F)F)[nH]n(-c2nc3ccccc3s2)c1=O,inactive
6,COc1ccc(F)c(-c2nc(CN3CCC(c4ccccc4)CC3)c(C)o2)c1,inactive
7,CN1CCN(C(=O)c2ccccc2NC(=O)COc2ccccc2Cl)CC1,inactive
8,CCc1ccc(N(CC(=O)Nc2sc3c(c2C(=O)OC)CCCC3)S(C)(=O)=O)cc1,8.16 (active)
9,Cc1ccc2c(c1)c1ncn(CCC3=CCCCC3)c(=O)c1n2C,inactive
10,Cc1ccc(N(C(=O)C(F)(F)F)C(C(=O)NC2CCCCC2)c2ccncc2)cc1C (configuration not stated),inactive
11,COc1ccccc1CNS(=O)(=O)c1c(C)[nH]c(C)c1C(=O)N1CCCCC1,inactive
12,CCn1cc(C(=O)NC2CCCCCC2)c(=O)c2cc(S(=O)(=O)N3CCCCC3)ccc21,inactive
13,Cc1cccc(NC(=O)C(C)SCc2ccccc2)c1 (configuration not stated),inactive
14,O=C(Nc1nc2c(F)cc(F)cc2s1)C1COc2ccccc2O1 (configuration not stated),9.52 (active)
15,CNC(=O)c1sc(Nc2ccc(OCc3ccccc3)cc2)nc1C,inactive
16,Cc1ccc(-c2nn(C(C)(C)C)c3ncnc(N)c23)cc1,inactive
17,Cc1cccc(N(C)C(=O)c2cc(S(=O)(=O)N3CCCCC3)c[nH]2)c1,inactive
18,CCOc1ccc2[nH]c(=O)c(CN(CCCO)S(=O)(=O)c3ccc(F)cc3)cc2c1,inactive
19,COc1ccc(C(=O)OCC(=O)NCC2CCCCC2)cc1S(=O)(=O)N1CCCc2ccccc21,inactive
20,CCOC(=O)c1ccc(N=C2SC(C(=O)NC)CC(=O)N2CCc2ccccc2)cc1 (configuration not stated),inactive
21,Cc1ccc(S(=O)(=O)N2CCC(C(=O)NCCC3=CCCCC3)CC2)cc1C,inactive

row,Compound,B-score
1,CCOC(=O)c1ccc(-c2ccc(C(=O)Nc3cccnc3)o2)cc1,inactive
2,O=C(O)C1=CCCN(CCON=C(c2ccccc2)c2ccccc2)C1,inactive
3,COc1ccc(OC)c(C(=O)c2ccc(Cl)cc2)c1,inactive
4,COc1cc(/C=C(\C#N)c2nc3c(s2)CC(C)CC3)ccc1O (configuration not stated),15.1 (active)
5,CCOCc1nnc(NC(=O)CCC2CCCCC2)s1,7.99 (active)
6,CC1(C)CC(=O)C2=C(C1)N=C1SCCC(=O)N1C2c1ccc(C(F)(F)F)cc1 (configuration not stated),inactive
7,Cn1c(=O)[nH]c(=O)c2c1nc(CN1CCN(c3ccccc3F)CC1)n2CCc1ccccc1,inactive
8,CCOc1ccccc1NS(=O)(=O)c1c[nH]c(C(=O)OC)c1,inactive
9,O=C(O)CCN=C1CCc2ccccc2N1,inactive
10,O=C1c2ccccc2C(=O)C1c1ccccc1F,inactive
11,CCc1ccc(NC(=O)COC(=O)c2cccs2)cc1,inactive
12,O=C(CNC(=O)c1ccc(F)cc1)c1ccccc1,inactive
13,O=C1CCC([N+](=O)[O-])C(c2ccccc2Br)N1 (configuration not stated),8.17 (active)
14,COc1ccc(C2SCCN2S(=O)(=O)c2ccccc2)cc1OC (configuration not stated),7.25 (active)
15,Cn1c(S(=O)(=O)O)nc2ccccc21,inactive
16,COc1ccc(Cl)cc1NC(=O)CN(C)C(=O)c1cc(-c2cccs2)nn1-c1ccccc1,inactive
17,COc1ccc(NC(=O)C2C3C=CC(C3)C2C(=O)NCc2ccccn2)c(OC)c1 (configuration not stated),inactive
18,C/C(=N\NS(=O)(=O)c1cccc([N+](=O)[O-])c1)c1cc2ccccc2o1,8.87 (active)
19,O=C(COC(=O)c1ccccc1Br)Nc1nnc(-c2ccccc2)o1,inactive
20,CS(=O)(=O)c1ccc2c(c1)SC1=NC(=O)/C(=C/c3ccco3)C(=N)N12,inactive
21,CN(c1ccccc1)S(=O)(=O)c1ccc(NC(=O)COc2ccccc2)cc1,inactive

row,Compound,B-score
1,COc1cc(S(=O)(=O)N(Cc2cccs2)C2CC2)ccc1-n1cnnn1,inactive
2,CCOc1ccccc1Oc1cn[nH]c1-c1ccc(OC)cc1O,inactive
3,CC(=O)Nc1cccc(C(=O)OCN2C(=O)c3ccccc3C2=O)c1,inactive
4,CCOC(=O)N1CCN(C(=O)CSc2nc(C)nc3c2c(=O)n(C)c(=O)n3C)CC1,inactive
5,Cc1ccc(C)c(-c2nnc(NC(=O)CS(=O)(=O)c3ccccc3)o2)c1,inactive
6,O=C(c1cccc([N+](=O)[O-])c1)N1CCN(C(=O)c2ccco2)CC1,inactive
7,CCOCc1nnc(NC(=O)CCS(=O)(=O)Cc2ccccc2)s1,inactive
8,CCOC(=O)C1=C(C)N=C2c3ccccc3C(=O)C2C1c1ccc(Br)cc1 (configuration not stated),inactive
9,Cn1c(=O)c2c(nc(N/N=C/c3cccs3)n2Cc2ccc(Br)cc2)n(C)c1=O,inactive
10,O=C(c1cc2c(s1)CCC2)N1CCN(c2ccccc2)CC1,inactive
11,Cc1c(C(=O)N2CC(C)OC(C)C2)sc2nc(-c3ccccc3)cn12 (configuration not stated),inactive
12,Cc1nccn1CCC1CCCCN1C(=O)CCc1nnc(-c2ccsc2)o1 (configuration not stated),inactive
13,O=C(c1cccc(S(=O)(=O)Nc2ccccc2Cl)c1)N1CCN(C(=O)c2ccco2)CC1,10.7 (active)
14,Cc1occc1C(=O)Nc1nnc(-c2ccncc2)s1,7.38 (active)
15,CN(Cc1ccccc1)C(=O)C1CCCN(c2ncnc3c2nc2n3CCCCC2)C1 (configuration not stated),inactive
16,CS(=O)(=O)C1=NN2C(=N)/C(=C\c3ccc(OCCOc4ccccc4)cc3)C(=O)N=C2S1,inactive
17,COc1ccccc1CCNS(=O)(=O)c1cn(C)nc1C,inactive
18,COc1cc(C2/C(=C(\O)c3ccc4c(c3)CC(C)O4)C(=O)C(=O)N2Cc2ccco2)ccc1O (configuration not stated),inactive
19,COC(=O)Cn1c(O)c(N=NC(=O)OC)c2ccccc21,7.73 (active)
20,Cc1cc(/C=C2/C(=N)N3C(=NC2=O)SN=C3S(C)(=O)=O)c(C)n1-c1ccccc1,11.8 (active)
